In the library only some 1.4% were active in any assay of this set; here they are far more common.
Vif-A3G inh – blocks the Vif interaction with human APOBEC3G. hit rate 0.076% among 410,000. HeLa A3G-eYFP + Vif (tagged APOBEC3G with the HIV-1 protein that degrades it), YFP fluorescence, overnight. Q9HC16. AID 602310. Potency, µM (top dose mostly 46.1 µM), for the others: top-dose activity, negative = active, usual class: inhibitors; note: potency is the fitted concentration of half-maximal effect; % is set by controls: 0 for no effect and ±100 for the full control effect; nearly all actives have a fitted effect of over 60% in size
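HeLa cells stably expressing Vif and C-terminally eYFP-tagged A3G, seeded overnight at 37 deg C, then exposed to compound by pintool overnight at 37 deg C. Rise in yellow fluorescence (Ex 488/Em 500-530, Acumen) marks blocked Vif-driven A3G degradation.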
S-ASM inh – blocks human secretory acid sphingomyelinase. P17405. placental ASM, HMU-PC fluorogenic substrate, 60 min. Potency, µM (doses to about 57.5 µM), for the others: at the top dose activity change, negative = inhibition, most hits filed as inhibitors. hit rate 0.006% among 340,000. AID 504937; note: potency is the fitted concentration of half-maximal effect
Target sequence (P17405 47-631 limits assumed): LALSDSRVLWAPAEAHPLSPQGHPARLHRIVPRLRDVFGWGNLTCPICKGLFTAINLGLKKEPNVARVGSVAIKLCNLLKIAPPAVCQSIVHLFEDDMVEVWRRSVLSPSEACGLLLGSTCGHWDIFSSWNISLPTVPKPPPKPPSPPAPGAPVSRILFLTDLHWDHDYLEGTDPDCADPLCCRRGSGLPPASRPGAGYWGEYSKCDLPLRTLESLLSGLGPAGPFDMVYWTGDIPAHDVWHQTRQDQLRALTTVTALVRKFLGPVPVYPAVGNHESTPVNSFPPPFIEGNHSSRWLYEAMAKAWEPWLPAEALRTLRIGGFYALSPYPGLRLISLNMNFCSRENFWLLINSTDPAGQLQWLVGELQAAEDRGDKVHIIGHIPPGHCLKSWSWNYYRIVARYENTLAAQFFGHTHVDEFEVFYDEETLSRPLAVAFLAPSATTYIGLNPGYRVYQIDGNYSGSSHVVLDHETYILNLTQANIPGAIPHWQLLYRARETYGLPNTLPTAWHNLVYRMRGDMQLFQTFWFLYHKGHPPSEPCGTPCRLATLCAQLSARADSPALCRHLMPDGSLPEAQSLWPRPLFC
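HMU-PC0 cleavage (9 uM final) by human placental ASM, 60 min at 37 °C following 10 min compound exposure at RT; stopped at pH 10, fluorescence Ex 386/Em 447 nm.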
TSG101-PTAP inh – blocks PTAP/TSG101 interaction to inhibit HIV-1 budding; Potency, µM (highest dose often 115 µM), inactives show at the top dose activity change, negative = inhibition, most hits filed as inhibitors; 340,000 tested, under 10 active; Fluorescence polarization, FITC-PTAP peptide / Tsg101 binding; AID 493005; active = well fitted inhibition curve with a large enough effect in the main read-out, with a control signal flat, not every such curve was filed as active; inconclusive = small, poorly fitted or top-dose-only effect, or effect the other way, or a change in a side signal; inactive = no such curve, though single readings can be large or run the other way; note: potency is the fitted concentration of half-maximal effect; % of control where 0% means no effect
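Steps: Tsg101 binding domain dispensed (10 uM final), compounds pinned in DMSO, FITC-labeled PTAP-motif peptide added (50 nM final); after 20 min binding at room temperature, polarization measured.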
ALOX12 inh – ALOX12 (human) lipoxygenase inhibition; purified 12hLO, xylenol orange hydroperoxide absorbance; Potency, µM (top dose mostly 108 µM), for the others: at the highest dose activity change, negative = inhibition, most hits filed as inhibitors; hit rate 1.1% among 580,000; AID 1671190; note: potency is the fitted concentration of half-maximal effect; % is set by controls: 0 for no effect and ±100 for the full control effect
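Purified human 12hLO at 150 nM in 25 mM Hepes, 0.01% Triton X-100, pH 7.0, preincubated 15 min at room temperature with compound. Reaction started with 40 uM arachidonic acid, 30 min at room temperature. Hydroperoxide measured by Fe-xylenol orange, 573/405 nm absorbance ratio.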
Vif-APOBEC3F blk – Vif-A3F binding inhibition; Potency, µM (top dose mostly 46.1 µM), without a hit: top-dose activity, negative = active; HeLa A3F-eYFP + Vif (tagged APOBEC3F with the HIV-1 protein that degrades it), YFP fluorescence increase; hit rate 0.2% among 390,000; AID 602313; note: potency is the fitted concentration of half-maximal effect; % of control where 0% means no effect; nearly all actives have a fitted effect of over 65% in size
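Fluorescence increase (Ex 488/Em 500-530) after overnight compound treatment at 37 deg C flags inhibition of Vif-driven A3F-eYFP loss in stable HeLa A3F-eYFP/Vif cells seeded overnight beforehand.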
Akt phos inh – blocks phosphorylation of Akt. Neuro2A IGF-stimulated pAkt S473 HTRF, 20 min; active compounds read low. activity change, % for hits at 50 µM. hit rate 0.32% among 360,000. AID 651550; in the data active = activity change below about -80%; inconclusive = mostly about -51% to -80%; note: % is set by controls: 0 for no effect and ±100 for the full control effect
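Neuro2A cells in DMEM with 0.5% FBS, overnight at 37 deg C, given compound at single 50 µM final, then IGF (6 nM final) for 20 min at 37 deg C. Lysed; phospho-Akt Ser473 by HTRF after 24 h, 665/615 ratio.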
Numbers without * were called inactive; i = inactive; u = inconclusive; x = no result shown; ! = not confirmed by another sample. Unless noted, calls come from the whole dose curve; as a rule, active = well fitted curve in the direction sought with a large enough effect; inconclusive = small, poorly fitted or top-dose-only effect, or another doubt; inactive = no such curve, though single readings can be large; an effect the other way counts as inactive or inconclusive.

SMILES	Vif-A3G inh	S-ASM inh	TSG101-PTAP inh	ALOX12 inh	Vif-APOBEC3F blk	Akt phos inh
CN(C(=O)Nc1ccc(Cl)cc1)c1c2c(nn1C)CCCC2	-3.0%	2.2%	-1.3%	-21.4%	-1.2%	-86.7%*
S=C(N/N=C1/CCCCc2ccccc21)NC1CCCCC1	x	x	x	44.7µM*	x	x
Cc1cnc(CNc2ccnc(-c3ccc(C(=O)N(C)C)cc3)n2)cn1	x	x	x	35.5µM*	x	x
CCc1ccc(N=Nc2ccc(O)c3[nH]cnc23)cc1	u	-14.1%	-5.6%	u	8.91µM*	i
CC(C)(C)CCN1CC(Oc2cccc(C(=O)N3CCOCC3)c2)C1	x	x	x	22.4µM*	x	x
CC(=NC1CCCC1)c1c(C)[nH]n(-c2nc3ccccc3s2)c1=O	-10.8%	-4.2%	-0.3%	23.9%	u	-115.8%*
COc1ccc(C(=O)c2c[nH]c(C(=O)NCc3ccco3)c2)cc1	-4.3%	4.5%	0.0%	0.0%	-1.1%	i
O=C(Nc1ccccc1)c1nn(Cc2ccccc2)c(=O)c2ccccc12	x	x	x	1.7%	x	x
CC(NC(=O)CCNC(=O)C(C)(C)C)C(=O)NC1CCCC1 (stereo unspecified)	x	x	x	7.0%	x	x
CC1CCc2sc(C(=O)Nc3nnc(SCc4ccc(F)cc4)s3)cc2C1 (stereo unspecified)	-0.3%	-5.8%	5.0%	156.1%	-7.6%	-85.1%*
CCOc1ccc(NC(=O)c2c(NCc3cccs3)sc3c2CCCCC3)cc1	2.7%	x	x	-27.7%	5.9%	x
CCOC(=O)C1CCCN(Cc2ccc(OCc3ccccc3)c(OC)c2)C1 (stereo unspecified)	3.0%	2.3%	0.3%	0.562µM*	13.2%	i
COc1ccc2[nH]c(C)c(C(=O)CN3CC(C)OC(C)C3)c2c1 (stereo unspecified)	0.9%	-0.8%	-1.6%	12.9%	-6.7%	i
COP(=O)(OC)c1nc(-c2cccc([N+](=O)[O-])c2)oc1NCc1ccc(C)cc1	x	x	x	-25.2%	x	x
CN(C)/C=C/C(=O)c1cnc(-c2ccccc2Cl)s1	-4.5%	-7.3%	-3.7%	8.91µM*	4.6%	i
COc1ccccc1-n1c(SCC(=O)NCC2CCCO2)nc2c([nH]c3ccccc32)c1=O (stereo unspecified)	-0.9%	0.2%	-2.9%	35.5µM*	-6.2%	i
O=C(CSc1ccc2c(c1)OCCCO2)NC1CCCc2ccccc21 (stereo unspecified)	x	x	x	7.4%	x	x
O=C1C(O)C2(CCCCC2)N1C1CCN(Cc2ccc(F)c(F)c2)CC1 (stereo unspecified)	x	x	x	55.3%	x	x
Cc1ccc(CNC(=O)c2cccc3c2C(=O)c2ccc(N4CCCCC4)cc2S3(=O)=O)cc1	u	-17.6%	u	-20.3%	22.4µM*	i
COc1ccc(CC(=O)Nc2ccc3c(C)cc(=O)oc3c2)cc1OC	-6.3%	71.0%	-1.5%	9.0%	-4.0%	i
CC(C)=CC1C(C(=O)NCC(C)(C)C(N)=O)C1(C)C (stereo unspecified)	x	x	x	-21.9%	x	x
COc1cccc(CC(=O)N2CCC3(CC2)NC(=O)N(c2cccc(F)c2)N3)c1	x	x	x	5.01µM*	x	x
O=C(O)c1cccc2cc(-c3ccccc3)oc(=O)c12	0.2%	81.5%	-4.4%	-39.7%	-0.1%	i
COc1ccc(-c2ccccc2NC(=O)C2CCCN(Cc3c(O)cccc3OC)C2)cc1 (stereo unspecified)	x	x	x	8.1%	x	x
COc1ccc(OCC(=O)NC2CCCN(Cc3ccc(Cl)cc3)C2)cc1 (stereo unspecified)	0.7%	4.9%	0.2%	15.8µM*	0.5%	i
COc1cc(C2CC(=O)Nc3c2c(C)nn3-c2ccc(Cl)nn2)cc(OC)c1OC (stereo unspecified)	x	x	x	-23.8%	x	x
CCn1c(SCC(=O)Nc2nc3ccccc3s2)nnc1-c1ccc(Br)cc1	-0.7%	0.2%	-0.7%	0.0%	0.2%	-89.3%*
CCC1CCCCN1C(=O)CN1C(=O)N(c2ccc(F)cc2)S(=O)(=O)c2ccccc21 (stereo unspecified)	x	x	x	-36.7%	x	x
Nc1nc(COC(=O)c2cccc(Cl)c2)nc2ccccc12	x	x	x	-1.6%	x	x
C=CCn1c(SCC(=O)c2ccc(O)c(O)c2)nnc1-c1cccc(C)c1	0.8%	-3.8%	-0.3%	8.91µM*	-10.4%	i

From PubChem
